Records with an inconclusive call do not appear. Activity calls are given as the source filed them. Calls come from the whole dose curve; as a rule, active = well fitted inhibition curve with a large enough effect; inconclusive = small, poorly fitted or top-dose-only effect; inactive = flat fitted curve, though single readings scatter.
The compounds below were run against Calcium and integrin-binding protein 1 (Homo sapiens) (UniProt Q99828) (assay: Primary qHTS for Identification of Calcium Integrin Binding Protein 1 (CIB1) Competitor (AID 1508620;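 note: GST tagged CIB1 binding a fluorescein labelled alphaIIb integrin peptide tracer; top concentration of the series differs between compounds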)). Settings: CIB1-GST / FITC-alphaIIb peptide fluorescence polarization; series mostly up to 114 µM; activity change, negative = inhibition: at the top concentration.
Procedure, shortened: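 Fluorescence polarization competition: CIB1-GST (1 uM final) preincubated with compound 15 min at room temperature, then FITC-labeled alphaIIb peptide (100 nM final) added for another 15 min. Polarization read at Ex 480/Em 540.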
% is set by controls: 0 for no effect and ±100 for the full control effect.

Calcium and integrin-binding protein 1 (Homo sapiens), sequence (Q99828 whole entry, looked up): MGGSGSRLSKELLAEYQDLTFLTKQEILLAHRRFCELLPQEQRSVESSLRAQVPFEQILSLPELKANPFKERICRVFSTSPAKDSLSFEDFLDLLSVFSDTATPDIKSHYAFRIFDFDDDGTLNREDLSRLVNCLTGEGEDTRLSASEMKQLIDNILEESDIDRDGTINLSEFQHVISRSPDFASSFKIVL

Compound	activity change, negative = inhibition
COc1cccc(Cn2ncc3c4sc(SC)cc4n(C)c3c2=O)c1	-1.28% (inactive)
Cc1ccc(NS(=O)(=O)c2ccc3c(c2)N(C)CCO3)cc1C	-2.24% (inactive)
Cn1nnnc1Sc1ncnc2scc(-c3cccc4ccccc34)c12	2.19% (inactive)
Cc1ccc(NS(=O)(=O)c2ccc3c(c2)CCC(=O)N3)cc1F	3.19% (inactive)
NC(=O)C[C@H](N)C(=O)Nc1ccc(Cl)cc1C(=O)c1ccc[nH]1	-4.86% (inactive)
COc1ccc(C2Nc3ccccc3C(=O)N2Cc2cccnc2)cc1COc1c(C)cc(NC(C)=O)cc1C (stereo not given)	2.45% (inactive)
COc1ccc(C2=Nn3c(nnc3-c3ccccc3O)SC2)cc1	-0.42% (inactive)
CC(C)Oc1cccc(-c2csc(N3CCC(C(N)=O)CC3)n2)c1	1.35% [at 384 µM] (inactive)
Cc1ccc(S(=O)(=O)Nc2cccc3ccc(C)nc23)cc1	1.08% (inactive)
CC(C)(C)OC(=O)N1CCN(c2ccc(NCc3nnc(-c4ccc(C#N)cc4)o3)cc2)CC1	-0.469% (inactive)
COc1ccc(C(=O)N(Cc2ccccc2)Cc2ccccc2)cc1COc1ccc(NC(C)=O)cc1	1.79% (inactive)
Cc1cc2c(s1)c1cnn(Cc3ccc(Br)cc3F)c(=O)c1n2C	5.52% (inactive)
COc1ccc(-c2csc3ncnc(Sc4nnnn4C)c23)cc1	-1.35% (inactive)
N#CN1CCC(N[S+](=O)([O-])c2cccc(F)c2)CC1	3.12% (inactive)
O=C(CCc1ccccc1)Nc1cccc([S+](=O)([O-])Nc2ccccc2F)c1	0.363% (inactive)
COc1ccc(C2Nc3ccccc3C(=O)N2Cc2ccccc2)cc1COc1c(C)cccc1C (stereo not given)	3.08% (inactive)
COc1cc(-c2csc(N3CCC(C(N)=O)CC3)n2)cc(OC)c1OC	-1.04% (inactive)
Cc1ccc2nc3sc(C(=O)NC4CCC(O)CC4)cc3cc2c1 (stereo not given)	-0.684% (inactive)
CC(=O)Nc1ccc(S(=O)(=O)Nc2cccc3cccnc23)cc1	4.04% (inactive)
COc1ccc(NC(=O)CN2C(=O)N/C(=C\c3cccn3-c3ccc(C(=O)NC#N)cc3)C2=O)cc1	0.095% (inactive)

Compound	activity change, negative = inhibition
FC(F)(F)c1cccc(N2CCN(C(=S)Nc3cccnc3)CC2)c1	0.253% (inactive)
O=c1c2ccccc2nc2sc(Nc3cccc(Cl)c3)nn12	5.23% (inactive)
COc1ccccc1NC(=O)C(OC(=O)CNC(=O)c1ccccc1)c1ccccc1 (stereo not given)	7.74% (inactive)
CC(C)(C)OC(=O)NCc1nnc(-c2cc3ccccc3[nH]2)o1	-2.65% (inactive)
CC(C)(C)OC(=O)N1CCN(c2ccc(NCc3ccc(-c4ccc(C#N)cc4)o3)nc2)CC1	4.28% (inactive)
O=C(Nc1ccc(-c2ccccc2)cc1)Nc1nnc(-c2ccncc2)s1	-4.01% (inactive)
COc1ccc(CNc2ccc(N3CCN(C(C)=O)CC3)cc2)cc1OC	-7.46% (inactive)
O=C(N[C@H]1CCCc2c1cnn2-c1ccc(F)cc1F)c1ccccn1	-0.229% (inactive)
FC(F)(F)c1ccccc1-c1nc(NCc2ccc(-c3ccccc3)cc2)c2ccccc2n1	2.55% (inactive)
Cc1ccc(NS(=O)(=O)c2cc3c(cc2N(C)C)NC(=O)CC3)cc1C	2.77% (inactive)
O=C(Nc1ccc2ccccc2c1)Nc1nnc(-c2cccnc2)s1	1.17% (inactive)
CCN(CCc1cn(C)cn1)c1ncnc2ccc(-c3ccc4c(c3)OCO4)cc12	4.75% (inactive)
COc1ccc(C2=Nn3c(nnc3-c3ccccc3C)SC2)cc1	-2.45% (inactive)
Cc1cc(C)nc(NC(=S)N2CCN(c3cccc([N+](=O)[O-])c3)CC2)c1	-21.9% (inactive)
CCOC(=O)CCCC(=O)Nc1ncnc2c1C(c1ccccc1)c1c(ccc3ccccc13)O2 (stereo not given)	7.37% (inactive)
COc1ccc(OC)c(-c2nnc3n2N=C(c2ccc(OC)c(OCC4CC4)c2)CS3)c1	-6.74% (inactive)
CC(C)(N)C(=O)Nc1ccc(Cl)cc1C(=O)c1ccc[nH]1	-0.117% (inactive)
O=C(Nc1ccc(-n2ccnc2)c(F)c1)Nc1nnc(-c2ccncc2)s1	-3.16% (inactive)
O=C(Nc1ccc2ccccc2c1)Nc1nnc(-c2ccncc2)s1	1.15% (inactive)
O=S(=O)(NCc1ccccc1F)c1ccc(O)c2ncccc12	-5.9% (inactive)
